Data reported in the supplement of paper PMC10338343.
± gives the standard deviation.

System: MILI (PIWIL2) piRISC loaded with piRNA #1 (26 nt)
Assay: pre-steady-state target cleavage rate (min^-1); guide: piRNA #1 5'p-UGAGGUAGUAGGUUGUAUAGUAUCCA; MIWI and MILI are mouse PIWI proteins and EfPiwi is from a freshwater sponge; tags in brackets are library labels; higher = faster piRNA-guided slicing of the target
Details: auxiliary factor: 500 nM mouse GTSF1
Summary of the method: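 Reactions were run for 0–8 or 0–960 min at 33 °C in HEPES–potassium acetate buffer, combining 1 nM active affinity-purified piRISC with one synthetic guide, […] transcribed, DNA-blocked target RNA library and, in some cases, 500 nM GTSF1 partner protein. Sequencing of uncleaved targets followed, with normalisation to depth and to weakly complementary targets. Three trials were pooled, k3 was capped at 0.0001 min^-1, and the pre-steady-state cleavage rate was taken from a burst-and-steady-state fit.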
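Also: 1 nM active piRISC with 0.1 nM target library at 33 °C single turnover.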

GGAGACCAUACUAAACAACCUACAACCUCA and GGAGACCUUACUAUACAAGCUACUUCCUCA are within error of each other in “pre-steady-state target cleavage rate” value: 0.117 ± 0.016 for the first, 0.149 ± 0.021 for the second.

First: GGAGACCUAUGUAUACAACCUACUACUCA
Second: GGAGACCUUACUAUACAACCUACUUGGAGA [g7:g22:cont:t1A]
The “pre-steady-state target cleavage rate” value of the first is higher: 0.063 ± 0.013 for the first, 0.00375 ± 0.0034 for the second.

Compared with GGAGACCUAUGAUAACAACCUACUUGGUCA, GGAGACGAUUCUAUACAACCUACAACCUCA is higher in “pre-steady-state target cleavage rate” value: less than 0.0001 for the first, 0.164 ± 0.013 for the second.

GGAGACCUAACUAAACAACCUACUACCUGA and GGAGACCUAUGUAUACAACCUACUACUUCA are within error of each other in “pre-steady-state target cleavage rate” value: 0.0558 ± 0.021 for the first, 0.0634 ± 0.0075 for the second.

Going from GGAGACCUAACUAUACAAGGUACUACCUCA to GGAGACCAUACAAUACAAGCUACUACCUCA, the “pre-steady-state target cleavage rate” value rises from 0.0664 ± 0.012 to 0.205 ± 0.016.

Going from GGAGUGGAUACUAUACAACCUACCUACCUCA to GGAGACCUAAGUAUACAACCUACUACGUCA, the “pre-steady-state target cleavage rate” value falls from 0.128 ± 0.0098 to 0.0129 ± 0.0032.

Compared with GGAGACCUAACUAUACAAUCUACUACCUCA, GGAGACCUUACUAUUCAUCCUACUACCUCA is higher in “pre-steady-state target cleavage rate” value: 0.0713 ± 0.012 for the first, 0.231 ± 0.018 for the second.

First: GGAGACCUAUGUUUACAACCUUCUACCUCA
Second: GGAGACGAUACAAUUCAACCUACUACCUCA
The “pre-steady-state target cleavage rate” value of the first is lower: 0.00358 ± 0.0029 for the first, 0.147 ± 0.01 for the second.
